{"source": "paper PMC12820563", "about": "“FoxP3 forms a head-to-head dimer in vivo and stabilizes its multimerization on adjacent microsatellites”", "note": "Whole data set: some 16,000 sequences, median “rpm ratio (pull-down/input)” near 0.5, cut for the highest 2% near 5.5. Shown is part of a subset that was picked to be rich in the highest values."}
{"target": "T1, MBP-FoxP3dN (Mus musculus, UniProt Q99JB6 188-423)", "T1 sequence": "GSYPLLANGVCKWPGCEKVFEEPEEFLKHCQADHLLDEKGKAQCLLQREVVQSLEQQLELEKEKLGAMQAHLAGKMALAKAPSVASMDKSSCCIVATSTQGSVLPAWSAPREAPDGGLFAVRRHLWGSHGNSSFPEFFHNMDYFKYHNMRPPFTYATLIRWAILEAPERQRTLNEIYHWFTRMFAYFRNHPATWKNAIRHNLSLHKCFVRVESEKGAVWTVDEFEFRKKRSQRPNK", "assay": "PD-seq (MBP pull-down with sequencing); 20 mM Tris-HCl pH 7.5, 100 mM NaCl, 1.5 mM MgCl2, 0.4 uM protein, 0.1 uM dsDNA library, 30 min, room temperature, amylose pull-down; high values mean tight binding", "details": "protein: recombinant; tags: His6-MBP; chain copies: 2; dsDNA, one strand shown", "in_short": "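Amylose resin was used to capture complexes formed during 30 min at room temperature in Tris pH 7.5 buffer with NaCl and MgCl2 between 0.4 µM His6-MBP-tagged mouse FoxP3 or FoxP1 fragment lacking the N-terminus, expressed in E. coli, and 0.1 µM Klenow-filled double-stranded degenerate DNA library. After three washes, the DNA was released with proteinase K, barcoded by PCR and sequenced on Illumina. Binding is pooled-replicate reads-per-million enrichment, pull-down over input.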"}
{"sequence": "GATGATTGTTCTCCCAGCTGATGAATTTGATGACTCGAGTAAACAAATTTTCCTAATCTTTCTGTTCAAGCGCCATCTAC", "binding signal": "3.97 RPM ratio (pull-down/input)"}
{"sequence": "GATGATTGTTCTCCCAGCTGATGAATTACACATATCGAGTAAACAAATTTTCCTAATCTTTCTGTTCAAGCGCCATCTAC", "binding signal": "0.87 RPM ratio (pull-down/input)"}
{"sequence": "GATGATTGTTCTCCCAGCTGATGAATTCGAGCCATCGAGTAAACAAATTTTCCTAATCTTTCTGTTCAAGCGCCATCTAC", "binding signal": "1.13 RPM ratio (pull-down/input)"}
{"sequence": "GATGATTGTTCTCCCAGCTGATGAATTCATCTCATCGAGTAAACAAATTTTCCTAATCTTTCTGTTCAAGCGCCATCTAC", "binding signal": "0.393 RPM ratio (pull-down/input)"}
{"sequence": "GATGATTGTTCTCCCAGCTGATGAATTTCAGGGCTCGAGTAAACAAATTTTCCTAATCTTTCTGTTCAAGCGCCATCTAC", "binding signal": "0.225 RPM ratio (pull-down/input)"}
{"sequence": "GATGATTGTTCTCCCAGCTGATGAATTACAACCGTCGAGTAAACAAATTTTCCTAATCTTTCTGTTCAAGCGCCATCTAC", "binding signal": "0.497 RPM ratio (pull-down/input)"}
{"sequence": "GATGATTGTTCTCCCAGCTGATGAATTCTGTTTATCGAGTAAACAAATTTTCCTAATCTTTCTGTTCAAGCGCCATCTAC", "binding signal": "7.92 RPM ratio (pull-down/input)"}
{"sequence": "GATGATTGTTCTCCCAGCTGATGAATTGGGTCATTCGAGTAAACAAATTTTCCTAATCTTTCTGTTCAAGCGCCATCTAC", "binding signal": "0.64 RPM ratio (pull-down/input)"}
{"sequence": "GATGATTGTTCTCCCAGCTGATGAATTAGGATGGTCGAGTAAACAAATTTTCCTAATCTTTCTGTTCAAGCGCCATCTAC", "binding signal": "0.492 RPM ratio (pull-down/input)"}
{"sequence": "GATGATTGTTCTCCCAGCTGATGAATTTATGCATTCGAGTAAACAAATTTTCCTAATCTTTCTGTTCAAGCGCCATCTAC", "binding signal": "7.56 RPM ratio (pull-down/input)"}
{"sequence": "GATGATTGTTCTCCCAGCTGATGAATTCGGCAAGTCGAGTAAACAAATTTTCCTAATCTTTCTGTTCAAGCGCCATCTAC", "binding signal": "1.34 RPM ratio (pull-down/input)"}
{"sequence": "GATGATTGTTCTCCCAGCTGATGAATTTCCTGCATCGAGTAAACAAATTTTCCTAATCTTTCTGTTCAAGCGCCATCTAC", "binding signal": "0.719 RPM ratio (pull-down/input)"}
{"sequence": "GATGATTGTTCTCCCAGCTGATGAATTGTTAGGCTCGAGTAAACAAATTTTCCTAATCTTTCTGTTCAAGCGCCATCTAC", "binding signal": "0.88 RPM ratio (pull-down/input)"}
{"sequence": "GATGATTGTTCTCCCAGCTGATGAATTCTAGCTGTCGAGTAAACAAATTTTCCTAATCTTTCTGTTCAAGCGCCATCTAC", "binding signal": "0.392 RPM ratio (pull-down/input)"}
{"sequence": "GATGATTGTTCTCCCAGCTGATGAATTTGTCTACTCGAGTAAACAAATTTTCCTAATCTTTCTGTTCAAGCGCCATCTAC", "binding signal": "5.77 RPM ratio (pull-down/input)"}
{"sequence": "GATGATTGTTCTCCCAGCTGATGAATTAGTTTTCTCGAGTAAACAAATTTTCCTAATCTTTCTGTTCAAGCGCCATCTAC", "binding signal": "4.62 RPM ratio (pull-down/input)"}
{"sequence": "GATGATTGTTCTCCCAGCTGATGAATTGTGTCCCTCGAGTAAACAAATTTTCCTAATCTTTCTGTTCAAGCGCCATCTAC", "binding signal": "2.1 RPM ratio (pull-down/input)"}
{"sequence": "GATGATTGTTCTCCCAGCTGATGAATTCTAATCATCGAGTAAACAAATTTTCCTAATCTTTCTGTTCAAGCGCCATCTAC", "binding signal": "0.567 RPM ratio (pull-down/input)"}
{"sequence": "GATGATTGTTCTCCCAGCTGATGAATTGTTGTTCTCGAGTAAACAAATTTTCCTAATCTTTCTGTTCAAGCGCCATCTAC", "binding signal": "7.17 RPM ratio (pull-down/input)"}
{"sequence": "GATGATTGTTCTCCCAGCTGATGAATTCTCGGCATCGAGTAAACAAATTTTCCTAATCTTTCTGTTCAAGCGCCATCTAC", "binding signal": "0.601 RPM ratio (pull-down/input)"}
{"sequence": "GATGATTGTTCTCCCAGCTGATGAATTTGGGCATTCGAGTAAACAAATTTTCCTAATCTTTCTGTTCAAGCGCCATCTAC", "binding signal": "4.79 RPM ratio (pull-down/input)"}
{"sequence": "GATGATTGTTCTCCCAGCTGATGAATTTGTTATGTCGAGTAAACAAATTTTCCTAATCTTTCTGTTCAAGCGCCATCTAC", "binding signal": "6.84 RPM ratio (pull-down/input)"}
{"sequence": "GATGATTGTTCTCCCAGCTGATGAATTTGCGAATTCGAGTAAACAAATTTTCCTAATCTTTCTGTTCAAGCGCCATCTAC", "binding signal": "1.18 RPM ratio (pull-down/input)"}
{"sequence": "GATGATTGTTCTCCCAGCTGATGAATTATGCCTGTCGAGTAAACAAATTTTCCTAATCTTTCTGTTCAAGCGCCATCTAC", "binding signal": "5.87 RPM ratio (pull-down/input)"}
{"sequence": "GATGATTGTTCTCCCAGCTGATGAATTTTGTATATCGAGTAAACAAATTTTCCTAATCTTTCTGTTCAAGCGCCATCTAC", "binding signal": "7.43 RPM ratio (pull-down/input)"}
{"sequence": "GATGATTGTTCTCCCAGCTGATGAATTTCGCATGTCGAGTAAACAAATTTTCCTAATCTTTCTGTTCAAGCGCCATCTAC", "binding signal": "5.75 RPM ratio (pull-down/input)"}
{"sequence": "GATGATTGTTCTCCCAGCTGATGAATTCTGCAACTCGAGTAAACAAATTTTCCTAATCTTTCTGTTCAAGCGCCATCTAC", "binding signal": "5.96 RPM ratio (pull-down/input)"}
{"sequence": "GATGATTGTTCTCCCAGCTGATGAATTTGCGCATTCGAGTAAACAAATTTTCCTAATCTTTCTGTTCAAGCGCCATCTAC", "binding signal": "7.07 RPM ratio (pull-down/input)"}
{"sequence": "GATGATTGTTCTCCCAGCTGATGAATTTTTGGTGTCGAGTAAACAAATTTTCCTAATCTTTCTGTTCAAGCGCCATCTAC", "binding signal": "0.396 RPM ratio (pull-down/input)"}
{"sequence": "GATGATTGTTCTCCCAGCTGATGAATTCGCAAACTCGAGTAAACAAATTTTCCTAATCTTTCTGTTCAAGCGCCATCTAC", "binding signal": "0.431 RPM ratio (pull-down/input)"}
{"sequence": "GATGATTGTTCTCCCAGCTGATGAATTATGAATTTCGAGTAAACAAATTTTCCTAATCTTTCTGTTCAAGCGCCATCTAC", "binding signal": "1.57 RPM ratio (pull-down/input)"}
